Drawing on PubChem BioAssay, this text covers composite z-score and z-score for 16 compounds.

A short description of experiment [1]: binders of probe aFSTL3 on microarray, primary screen, stem cell growth factor project, biochemical, small-molecule microarray, fluorescence 635/667 (AID 1064).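 Further: measures binding of the biotinylated anti-FSTL3 antibody to printed compounds.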 The conditions noted are these: higher = more signal.
A short description of experiment [2]: binders from COS7 lysate, DM2A8 probe, primary screen, torsin A project, cell lysate, small-molecule microarray, fluorescence 635/667 (AID 1065). The following applies: higher = more signal, COS7 lysate expressing mutant human TOR1A.
The nature of experiment [3]: binders of probe aFGF2 on microarray, primary screen, stem cell growth factor project, biochemical, small-molecule microarray, fluorescence 635/667 (AID 1067).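 Further: measures binding of biotinylated aFGF2 protein to printed compounds on slides; z-score merges feature fluorescence and signal-to-noise across triplicate slides.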 The conditions noted are these: higher = more signal.
Experiment [4] is described as follows: binders of probe aFGF10 on microarray, primary screen, stem cell growth factor project, biochemical, small-molecule microarray, fluorescence 635/667 (AID 1071).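 Further: score merges 667 nm spot intensity and signal to noise from triplicate slides.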 The conditions noted are these: higher = more signal.
In experiment [5] the target is Neurogenic locus notch homolog protein 2 (Homo sapiens) (UniProt Q04721). The experiment in a line: Notch2 binders on small-molecule microarrays, primary screen, biochemical, small-molecule microarray, 635 nm fluorescence, stem cell growth factors (AID 1073). The following applies: Notch2 binding, higher = more signal.
Experiment [6] deals with Pro-neuregulin-1, membrane-bound isoform (Homo sapiens) (UniProt Q02297). The experiment in a line: NRG1 binders on small-molecule microarrays, primary screen, psychiatric disease protein project, biochemical, small-molecule microarray, fluorescence 635/667 (AID 1075).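 Further: score combines 667 nm spot fluorescence with signal to noise.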 The conditions noted are these: NRG1 binding, 635 nm fluorescence, higher = more signal.
In experiment [7] the test system is Neuregulin-1 EGF-like domain. The experiment in a line: binders of neuregulin-1 EGF-like domain, primary screen, biochemical, small-molecule microarray, 635 nm fluorescence (AID 1081).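 Further: binding of the protein to compounds printed on small-molecule microarray slides.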 The conditions noted are these: small-molecule microarray binding, higher = more signal.
Experiment [8] is described as follows: FRG1 promoter luciferase signal modulators, primary screen, FRG1 inhibition for FSHD, cell-based, C2C12 myotubes, firefly/Renilla luciferase, luminescence (AID 1084). The conditions noted are these: higher = more signal, called active from +8 up or from −8 down.
Experiment [9] can be described thus: binders of probe aFST on microarray, primary screen, stem cell growth factor project, biochemical, small-molecule microarray, fluorescence 635/667 (AID 1086).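 Further: score merges 667 nm fluorescence with signal-to-noise of each printed compound spot.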 The following applies: higher = more signal.
The nature of experiment [10]: binders of probe aHhip on microarray, primary screen, stem cell growth factor project, biochemical, small-molecule microarray, fluorescence 635/667 (AID 1087).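 Further: score merges spot fluorescence at 667nm with spot signal to noise ratio.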 The following applies: higher = more signal.

Molecules are shown by their SMILES. Activity calls are given as the source filed them.

Chain of Neurogenic locus notch homolog protein 2 (Homo sapiens) (Q04721 whole entry, looked up, canonical isoform): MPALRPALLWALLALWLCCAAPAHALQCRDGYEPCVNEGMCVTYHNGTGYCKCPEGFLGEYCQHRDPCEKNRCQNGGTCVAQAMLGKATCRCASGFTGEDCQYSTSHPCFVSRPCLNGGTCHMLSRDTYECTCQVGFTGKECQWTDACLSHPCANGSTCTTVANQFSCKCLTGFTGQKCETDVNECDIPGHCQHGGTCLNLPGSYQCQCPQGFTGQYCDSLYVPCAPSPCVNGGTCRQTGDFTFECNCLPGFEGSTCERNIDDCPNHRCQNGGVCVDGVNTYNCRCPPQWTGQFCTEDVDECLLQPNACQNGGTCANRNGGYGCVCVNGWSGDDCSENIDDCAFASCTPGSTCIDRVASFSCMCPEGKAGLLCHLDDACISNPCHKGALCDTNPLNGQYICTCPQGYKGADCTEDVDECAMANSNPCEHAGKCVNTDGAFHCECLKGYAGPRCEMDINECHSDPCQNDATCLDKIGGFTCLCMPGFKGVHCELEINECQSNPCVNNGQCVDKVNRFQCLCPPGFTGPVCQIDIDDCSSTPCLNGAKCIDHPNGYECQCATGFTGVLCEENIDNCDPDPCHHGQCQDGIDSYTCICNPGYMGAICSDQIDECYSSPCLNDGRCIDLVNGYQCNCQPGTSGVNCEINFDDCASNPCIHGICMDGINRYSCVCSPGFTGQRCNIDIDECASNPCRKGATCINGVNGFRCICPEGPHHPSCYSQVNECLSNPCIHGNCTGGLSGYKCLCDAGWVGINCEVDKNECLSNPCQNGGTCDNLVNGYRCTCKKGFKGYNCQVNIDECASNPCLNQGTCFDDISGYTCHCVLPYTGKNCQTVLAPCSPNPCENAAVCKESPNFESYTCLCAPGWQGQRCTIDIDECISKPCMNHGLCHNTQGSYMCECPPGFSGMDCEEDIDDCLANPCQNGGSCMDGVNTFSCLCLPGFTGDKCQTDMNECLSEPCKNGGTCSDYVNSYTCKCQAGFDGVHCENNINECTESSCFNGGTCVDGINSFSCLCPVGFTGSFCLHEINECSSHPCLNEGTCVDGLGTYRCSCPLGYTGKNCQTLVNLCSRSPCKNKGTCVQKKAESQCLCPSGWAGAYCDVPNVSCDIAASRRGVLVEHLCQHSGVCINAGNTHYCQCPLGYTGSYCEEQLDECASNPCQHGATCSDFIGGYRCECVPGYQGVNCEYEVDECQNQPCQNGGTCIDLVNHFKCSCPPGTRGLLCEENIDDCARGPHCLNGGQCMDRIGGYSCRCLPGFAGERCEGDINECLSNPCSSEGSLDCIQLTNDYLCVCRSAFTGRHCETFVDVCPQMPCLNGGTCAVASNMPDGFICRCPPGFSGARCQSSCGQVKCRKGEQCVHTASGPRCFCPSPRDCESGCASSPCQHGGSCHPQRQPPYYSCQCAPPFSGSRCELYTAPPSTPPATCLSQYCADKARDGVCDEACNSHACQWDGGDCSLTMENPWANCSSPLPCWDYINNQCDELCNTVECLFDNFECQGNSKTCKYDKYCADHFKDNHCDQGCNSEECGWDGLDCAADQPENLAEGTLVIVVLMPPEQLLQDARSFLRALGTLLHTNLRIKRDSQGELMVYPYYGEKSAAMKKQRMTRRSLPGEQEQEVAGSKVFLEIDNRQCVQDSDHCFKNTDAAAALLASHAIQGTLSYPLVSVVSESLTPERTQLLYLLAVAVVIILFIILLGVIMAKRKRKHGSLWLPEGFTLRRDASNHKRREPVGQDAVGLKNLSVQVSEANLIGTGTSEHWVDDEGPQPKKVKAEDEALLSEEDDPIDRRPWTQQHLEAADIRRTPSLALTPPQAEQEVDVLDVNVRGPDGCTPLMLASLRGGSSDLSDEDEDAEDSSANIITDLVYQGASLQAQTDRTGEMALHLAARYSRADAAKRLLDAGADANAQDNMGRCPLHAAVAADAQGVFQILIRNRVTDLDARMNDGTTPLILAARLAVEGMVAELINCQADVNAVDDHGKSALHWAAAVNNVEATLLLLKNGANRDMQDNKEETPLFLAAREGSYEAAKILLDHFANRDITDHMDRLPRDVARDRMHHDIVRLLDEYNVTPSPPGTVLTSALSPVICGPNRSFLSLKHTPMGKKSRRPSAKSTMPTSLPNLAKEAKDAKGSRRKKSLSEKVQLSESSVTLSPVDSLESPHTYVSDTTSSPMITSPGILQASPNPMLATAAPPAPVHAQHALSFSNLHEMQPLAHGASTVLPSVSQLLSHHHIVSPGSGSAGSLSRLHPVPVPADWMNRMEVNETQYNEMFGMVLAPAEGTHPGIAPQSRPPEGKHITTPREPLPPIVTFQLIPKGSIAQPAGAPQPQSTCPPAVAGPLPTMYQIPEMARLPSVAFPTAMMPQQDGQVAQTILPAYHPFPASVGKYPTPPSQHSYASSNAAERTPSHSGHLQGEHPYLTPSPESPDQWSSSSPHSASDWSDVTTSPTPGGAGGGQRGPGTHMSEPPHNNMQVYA
Chain of Pro-neuregulin-1, membrane-bound isoform (Homo sapiens) (Q02297 whole entry, looked up, the tested form may be a part, canonical isoform): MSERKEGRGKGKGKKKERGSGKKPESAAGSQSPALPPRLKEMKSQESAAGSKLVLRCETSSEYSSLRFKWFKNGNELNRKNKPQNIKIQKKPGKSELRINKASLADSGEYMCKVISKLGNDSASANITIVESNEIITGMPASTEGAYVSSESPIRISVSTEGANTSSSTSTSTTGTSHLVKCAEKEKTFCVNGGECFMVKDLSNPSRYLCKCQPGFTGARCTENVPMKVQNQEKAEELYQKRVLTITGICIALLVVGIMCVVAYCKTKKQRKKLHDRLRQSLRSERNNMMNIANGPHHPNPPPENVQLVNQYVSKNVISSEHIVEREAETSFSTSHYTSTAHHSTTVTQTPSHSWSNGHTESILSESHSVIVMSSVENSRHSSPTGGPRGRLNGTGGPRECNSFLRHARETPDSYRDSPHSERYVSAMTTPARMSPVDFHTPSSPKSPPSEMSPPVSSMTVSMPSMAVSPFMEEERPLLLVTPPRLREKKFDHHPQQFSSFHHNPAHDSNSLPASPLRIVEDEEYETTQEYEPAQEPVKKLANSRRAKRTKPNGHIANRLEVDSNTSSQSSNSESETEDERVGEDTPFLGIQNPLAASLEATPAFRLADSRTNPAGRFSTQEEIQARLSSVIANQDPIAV

For `COC(=O)c1c2oc(c1C(=O)OC)C(=O)NC1(CCCCC1)c1cn(nn1)C[C@H](Cc1ccccc1)NC(=O)N[C@H](CO)CC2`, the composite z-score in experiment [1] was -0.414; in experiment [2] it was -0.0111; in experiment [3], -0.13; in experiment [4] it was 0.117; in experiment [5], 0.531; in experiment [6], 1.49. For the same compound, the values for the composite z-score in experiment [7], in experiment [9] and in experiment [10] were 1.11, -0.224 and 0.0373, respectively. Besides, the z-score in experiment [8] was -0.553 (inactive).

Take `[N-]=[N+]=NCc1ccccc1[C@@H]1OC(c2ccc(OCCCO)cc2)=N[C@]1(CCS(=O)(=O)c1ccccc1)C(=O)N1CCCCC1`: the composite z-score was 0.0217 in experiment [1]; -0.267 in experiment [2]; 0.0714 in [3]; 0.398 in experiment [4]; 1.66 in experiment [5]; 2.13 in [6]. Further, the composite z-score is 1.28 in experiment [7], 1.69 in experiment [9] and -0.26 in experiment [10]. In [8], the z-score is -0.0344 (inactive).

Regarding `COC(=O)[C@@]1(Cc2ccccc2)[C@H]2c3cc(C(=O)N(C)C)n(Cc4ccc(OC)c(OC)c4)c3C[C@H]2CN1C(=O)c1ccccc1`, the composite z-score was determined as 0.396 in experiment [1]; 0.517 in experiment [2]; 0.487 in experiment [3]; 1.23 in [4]; 1.83 in [5]; 1.62 in experiment [6]. Besides, the composite z-score in experiment [7] came to 1.34; in experiment [9] it was 1.28; in experiment [10], 0.66. The z-score in experiment [8] is 0.115 (inactive).

With `COC(=O)[C@@]1(Cc2ccc(OC)cc2)[C@H]2c3cc(C(=O)N4CCCC4)n(CCSCCO)c3C[C@H]2CN1C(=O)c1ccccc1`, the composite z-score in experiment [1] was 0.32; in experiment [2] it was -0.399; in experiment [3], 0.46; in experiment [4] it was 0.651; in experiment [5], 1.69; in experiment [6], 1.86. The composite z-score is 1.4 in experiment [7], 1.3 in experiment [9] and 0.455 in [10]. Further, in experiment [8], the z-score was -0.15 (inactive).

Regarding `CC(C)CNC(=O)[C@@]1(Cc2ccccc2I)c2ccccc2C(=O)N(Cc2ccccc2C(F)(F)F)[C@H]1c1ccc(CO)cc1`, the composite z-score was 0.0085 in experiment [1]; 0.0038 in experiment [2]; -0.118 in experiment [3]; -0.128 in experiment [4]; -1.46 in experiment [5]; 0.89 in experiment [6]. In addition, the composite z-score is -0.13 in experiment [7], -0.374 in [9] and -0.236 in [10]. Further, in [8], the z-score was 0.49 (inactive).

With `C=C(C)[C@@H]1CC=C(C(O)C2C=CC3C(=O)NC(=O)C3N2Nc2ccc(Cl)cc2Cl)CC1` (stereo not given in full), the composite z-score in experiment [1] was determined as 0.917; in experiment [2], 0.403; in experiment [3], 0.0095; in experiment [4], 0.117; in [5], 1.42; in experiment [6], 1.35. Also, the composite z-score in experiment [7] is 0.953; in experiment [9] it was 1.2; in [10], -0.0645. Also, the z-score in [8] is 1.3 (inactive).

Turning to `COC(=O)c1c(CC[C@@H](CO)NC(=O)N[C@@H](Cc2ccccc2)Cn2cc(-c3ccccn3)nn2)oc(C(=O)N2CCOCC2)c1C(=O)OC`, the composite z-score in experiment [1] was -0.39; in experiment [2], -0.451; in [3] it was -0.0348; in experiment [4], 0.218; in experiment [5] it was 0.303; in experiment [6] it was -0.0149. Also, the composite z-score is 0.734 in experiment [7], 0.128 in experiment [9] and -0.356 in [10]. Also, in experiment [8], the z-score was 0.183 (inactive).

For the compound `COC(=O)[C@@]1(Cc2ccccc2)[C@H]2c3cc(C(=O)N4CCCC4)n(Cc4ccc(O)c(OC)c4)c3C[C@H]2CN1C(=O)c1ccccc1`, the composite z-score in experiment [1] was 0.528; in [2] it was -0.162; in experiment [3], 0.185; in [4] it was 0.0854; in experiment [5], 1.53; in experiment [6] it was 1.66. Moreover, the composite z-score in experiment [7] came to 1.39; in experiment [9], 1.04; in experiment [10] it was 0.651. In [8], the z-score was -0.433 (inactive).

Consider `Cc1ccc(S(=O)(=O)N2C[C@@H](C(=O)O)[C@H](Sc3ccccc3)C[C@H]2c2ccccc2)cc1`, for which the composite z-score was 0.265 in experiment [1]; 0.57 in experiment [2]; 0.172 in experiment [3]; 1.15 in experiment [4]; 1.61 in [5]; 1.3 in [6]. In addition, the composite z-score was 1.12 in experiment [7], 1.56 in experiment [9] and -0.34 in experiment [10]. In addition, the z-score in [8] was -2.97 (inactive).

Consider `CC(C)N1CC=CC23O[C@@H]4C=CCOC(=O)[C@@H]4[C@H]2C(=O)N(CCCCCO)[C@@H]3C1=O` (stereo not given in full), for which the composite z-score was -0.354 in experiment [1]; 0.272 in experiment [2]; -0.153 in experiment [3]; -0.267 in experiment [4]; -0.669 in [5]; 0.24 in [6]. Also, the composite z-score was 1.27 in experiment [7], -0.308 in experiment [9] and -0.132 in [10]. The z-score in [8] was -0.907 (inactive).

On to `C#CCOc1ccc(C[C@@H](C(=O)OC)N(CC#C)[C@@H](/C=C/C2CC2)[C@H](O)Cc2ccccc2)cc1`, for which the composite z-score in [1] was 0.282; in [2], -1; in experiment [3], -0.198; in [4], -0.207; in experiment [5], -1.12; in experiment [6], -0.294. In addition, the composite z-score in [7] is -0.0146; in experiment [9], -0.353; in experiment [10], -0.0994. Further, in experiment [8], the z-score was -4.34 (inactive).

For `COc1ccccc1CN1C(=O)c2ccccc2[C@@H](C(=O)NCc2ccccc2)[C@@H]1c1ccc(CO)cc1`, the composite z-score in experiment [1] was -0.232; in [2], 0.939; in experiment [3] it was -0.171; in [4] it was -0.298; in experiment [5], 0.0668; in experiment [6] it was 1.1. Moreover, the figures for the composite z-score in experiment [7], in [9] and in experiment [10] were 1.26, 0.635 and -0.34, respectively. In experiment [8], the z-score is -2.9 (inactive).

For `CCOC(=O)C[C@H]1[C@H](OC(=O)c2cc3ccccc3oc2=O)[C@@H](NC(=O)CC(C)C)c2cc(OCCCO)ccc2N1C(=O)c1ccccc1`, the composite z-score in experiment [1] was -0.26; in experiment [2] it was 0.478; in [3], -0.0327; in experiment [4], 0.667; in experiment [5], 0.3; in experiment [6] it was -0.0698. The composite z-score in experiment [7] is 0.397; in [9] it was 0.128; in experiment [10] it was 0.0373. In [8], the z-score is -0.332 (inactive).

For the compound `C[N+](C)(C)CCCCCCNC(=O)[C@H]1C[C@H]2C(=O)N[C@@H](Cc3ccccc3)C(=O)N2[C@H]1c1cccc(OCCO)c1`, the composite z-score in [1] was -0.429; in experiment [2], 0.652; in experiment [3] it was -0.0266; in experiment [4], 0.293; in experiment [5], 0.357; in experiment [6], 0.318. Moreover, the composite z-score in experiment [7] was 1.31; in experiment [9] it was -0.0975; in experiment [10], -0.0645. In addition, the z-score in [8] is 3.64 (inactive).

For the compound `COc1ccc([Si](C)(C)[C@H]2[C@H](CCn3cc([C@H](O)c4ccccc4)nn3)O[C@@]3(C(=O)N(C)c4ccccc43)[C@@H]2C)cc1`, the composite z-score in [1] was 0.0044; in experiment [2], 0.165; in experiment [3], -0.0418; in experiment [4], -0.209; in experiment [5] it was -0.623; in [6], 0.104. The composite z-score in [7] is 0.553; in experiment [9] it was -0.619; in experiment [10], -0.199. Further, the z-score in experiment [8] was -1.36 (inactive).

As for `O=C1C2C=CC(C(O)COCc3ccccc3)N(Nc3ccc([N+](=O)[O-])cc3)C2C(=O)N1c1ccccc1` (stereo not given), the composite z-score in experiment [1] is 0.0903; in [2], -0.58; in experiment [3] it was -0.0004; in experiment [4] it was 1.14; in experiment [5] it was 1.57; in [6], 0.661. For the same compound, the composite z-score in experiment [7] is 1.32; in experiment [9], 1.44; in experiment [10], -0.145. Moreover, the z-score in experiment [8] was 0.123 (inactive).
